From PubChem BioAssay (Tox21) come the findings set out here.

The structures appear in SMILES notation. Inconclusive results are not listed. Values without a mark were called inactive. The source made the active and inactive calls. The call rests on the fitted dose curve.
On the % scale 0 is the no-effect control and ±100 the full control effect; potency means the concentration at half of the fitted maximal effect.

The assay in a line: p53 small molecule agonists, cell-based qHTS assay with human liver microsomes: qHTS cell viability counter screen (AID 1963579). Further: nearly all actives have a fitted effect of over 45% in size. Particulars: p53RE-bla HCT-116 viability, ATP luminescence, 16 h, HLM; series mostly up to 66 µM; activity change, negative = cytotoxicity: at the top concentration. An excerpt: National Center for Advancing Translational Sciences [NCATS]
Division of Preclinical Innovation [DPI]
U.S. Environmental Protection Agency [EPA]
National Institutes of Environmental Health Sciences [NIEHS]
National Toxicology Program [NTP]
U.S. Food and Drug Administration [FDA]
p53, a tumor suppressor protein, is activated following cellular insult, including DNA damage and other cellular stresses. The activation of p53 regulates cell fate by inducing DNA repair, cell cycle arrest, apoptosis, or cellular senescence. The activation of p53, therefore, is a good indicator of DNA damage and other cellular stresses. […] The activation of the reporter gene under culture conditions can be detected by fluorescence intensity. This cell line was used to screen the Tox21 10K compound library in the condition of presence of human liver microsomes and to identify agonists that activate the p53 signaling pathway after in vitro metabolic activation (Ooka et al., Archive of Toxicology 96:1975-1987, 2022).
Tox21 Assay Protocol Summary:
The p53RE-bla cells were dispensed at 4,000cells/3ul/well in 1536-well black-clear bottom plates. After the assay plates were incubated at 37 C, 5% CO2 incubator for 5 hours, 23 nL of compounds dissolved in DMSO, positive controls or DMSO only was transferred to the assay plate. Following compound addition, 3 uL of human liver microsomes (XenoTech, Kansas City, KS) at final concentration of 0.5 mg/mL and 1uL of B-Nicotinamide adenine dinucleotide 2'-phosphate (NADPH) at final concentration of 0.5 mg/mL were transferred to the assay plate. The plates were incubated at 37 C for 16 hours. 1 uL of LiveBLAzer detection mixture was added to each well and the plates were incubated at room temperature in the dark for 2 h. Fluorescence intensity at 460 and 530 nm emission and 405 nm excitation were measured by an Envision plate reader. For cell viability readout that measures cytotoxicity, 4 ul/well of CellTiter-Glo reagent was added into the assay plates using a Flying Reagent Dispenser. After 30 min incubation at room temperature, the luminescence intensity in the plates was measured using a ViewLux plate reader.
In general terms: qHTS replaces the single test concentration by a dilution series.
`CNCC[C@@H](Oc1ccccc1C)c1ccccc1`: the “activity change, negative = cytotoxicity” value is 6.36% [at 30.3 µM]. For `CN(C)CCOc1ccc(/C(=C(/CCCl)c2ccccc2)c2ccccc2)cc1`, the Potency was 30.3 µM (active).

On to `CCc1ccc(O)c(C(C)(C)C)c1`, for which the “activity change, negative = cytotoxicity” value is -24.2%. On the same count and under the same terms, in the case of `O=C(O)c1ccccc1C(=O)OCc1ccccc1` it was 13.1%; in that of `CCC1Nc2cc(Cl)c(S(N)(=O)=O)cc2S(=O)(=O)N1` (stereo not given), -7.89% [at 30.3 µM]; in that of `Cc1ccc(C(=O)C(C)CN2CCCCC2)cc1` (stereo not given), 2.24% [at 30.3 µM].

Regarding `Clc1nc2ccccc2nc1Cl`, the “activity change, negative = cytotoxicity” value is -0.916%. Same read-out and setting: the same measure for `CCCCC(CC)COC(=O)COc1cc(Cl)c(Cl)cc1Cl` (stereo not given): 6.26%. As for `O=S1(=O)N=C(O)c2ccccc21`, the “activity change, negative = cytotoxicity” value is -7.67% [at 30.3 µM]. On to `COc1cc(Nc2c(C#N)cnc3cc(OCCCN4CCN(C)CC4)c(OC)cc23)c(Cl)cc1Cl`, for which the “activity change, negative = cytotoxicity” value is -3.6% [at 30.3 µM]. Still for that read-out and setting: the same measure for `O=CO`: -2.15% [at 5.99 µM]; for `c1cc2ccc3ccc4ccc5cccc6c(c1)c2c3c4c56`: -1.32% [at 2.33 µM]; for `Brc1cc2ccccc2c2ccccc12`: -16.3%.

For `CCCCCCCCS(=O)C(C)Cc1ccc2c(c1)OCO2` (stereo not given), the “activity change, negative = cytotoxicity” value was -23.6%. As to `CCN(Cc1ccccc1)c1ccccc1`, the “activity change, negative = cytotoxicity” value was -14.4%.

As for `Cc1cc(NC(=O)C(=O)O)cc(C)c1Oc1ccc(O)c2c1CCC2`, the “activity change, negative = cytotoxicity” value was 11%.

On to `O=c1oc2cc(O)ccc2c2oc3cc(O)ccc3c12`, for which the “activity change, negative = cytotoxicity” value was -16.2%.

As to `CC(=O)Nc1ccc(/C=N/NC(N)=S)cc1`, the “activity change, negative = cytotoxicity” value was 7.9% [at 30.3 µM].

As to `Nc1ccc([N+](=O)[O-])c(N)c1`, the “activity change, negative = cytotoxicity” value is 1.23%. Take `NC(N)=NCCC[C@H](N)C(=O)O`: the activity change, negative = cytotoxicity was -0.294% [at 5.99 µM]. As for `Cc1ccc(N=Nc2c(O)c(C(=O)O)cc3ccccc23)c(S(=O)(=O)O)c1`, the “activity change, negative = cytotoxicity” value was 5.28% [at 30.3 µM]. Consider `O=C(O)CNC(=O)c1ccccc1`, for which the “activity change, negative = cytotoxicity” value is 1.7% [at 30.3 µM]. Still for that read-out and setting: the same measure for `Nc1ccc(N=Nc2ccc(N)cc2)cc1`: -4.6% [at 30.3 µM]. In the case of `Cc1ccc(C(C)(C)C)c(O)c1`, the Potency result was “inactive”. As to `CC(C)OC(=O)c1ccccc1C(=O)OC(C)C`, the “activity change, negative = cytotoxicity” value is 7.81%. Turning to `CCCOc1ccc2c(c1)CC[C@@H]1[C@@H]2CC[C@]2(C)C(OC)CC[C@@H]12` (stereo not given in full), the “activity change, negative = cytotoxicity” value is -11.1% [at 30.3 µM]. As for `O=C1NC(=O)c2cccc3cccc1c23`, the “activity change, negative = cytotoxicity” value is 1.41%.

For `CO[Si](OC)(c1ccccc1)c1ccccc1`, the “activity change, negative = cytotoxicity” value was -27.9%. For `CCCCCCCC/C=C/CCCCCCCC1=NCCN1CCO`, the “activity change, negative = cytotoxicity” value is 12.7%. Same read-out and setting: the same measure for `Oc1ccc(CCNCCCCCCNCCc2ccccc2)cc1O`: -2.23% [at 30.3 µM]. Take `Cc1ccc(NC(=O)c2ccc(CN3CCN(C)CC3)cc2)cc1Nc1nccc(-c2cccnc2)n1`: the “activity change, negative = cytotoxicity” value is -16% [at 30.3 µM]. With `CC(C)COC(=O)/C=C/c1ccccc1`, the “activity change, negative = cytotoxicity” value was -8.18%. For the compound `CC(C)(c1ccc(Oc2ccc(N)cc2)cc1)c1ccc(Oc2ccc(N)cc2)cc1`, the “activity change, negative = cytotoxicity” value was -2.66%. For `Nc1ccc(C(=O)Nc2ccccc2N)cc1`, the “activity change, negative = cytotoxicity” value is -12.7% [at 30.3 µM]. On to `Cc1cc(O)c(Cl)c(C)c1Cl`, for which the “activity change, negative = cytotoxicity” value was -9.18%.

Take `O=S(=O)(O)c1cc(S(=O)(=O)O)c2c(N=Nc3ccccc3)c(O)ccc2c1`: the Potency result is “inactive”.

Consider `Nc1ccn([C@@H]2O[C@H](CO)[C@@H](O)[C@@H]2O)c(=O)n1`, for which the “activity change, negative = cytotoxicity” value was 1.08%. On the same count and under the same terms, the same measure for `CCCCC[Si](OCC)(OCC)OCC`: 0.739%; for `O=S(=O)(O)c1ccc(Nc2nc(Nc3ccc(/C=C/c4ccc(Nc5nc(Nc6ccc(S(=O)(=O)O)cc6)nc(N(CCO)CCO)n5)cc4S(=O)(=O)O)c(S(=O)(=O)O)c3)nc(N(CCO)CCO)n2)cc1`: 2.51% [at 30.3 µM].

As for `O=C(Cl)c1cc(Cl)cc(Cl)c1`, the “activity change, negative = cytotoxicity” value was 0.852%.
